Source: PubChem
Most compounds without a hit are left out; they make up all but 6.5% or so of the library.
HT1080NT lethal: kills 2HG-producing HT-1080-NT fibrosarcoma cells; hit rate 1.6% among 360,000; AID 686970; Potency, µM (series often up to 46.1 µM), without a hit: at the top dose activity, negative = less viability, most hits filed as cytotoxic; HT-1080-NT fibrosarcoma viability, CellTiter-Glo ATP luminescence, 48 h;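 further: NT is the 2HG producing partner of a matched IDH1 knockdown line; potency means the concentration at half of the fitted maximal effect; 0% = DMSO-treated cells and -100% = media-only wells without cells; nearly all actives have a fitted effect of over 55% in size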
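750 cells/well, RPMI + 5% FBS; 2 h settle, compound pin-transfer, 48 h at 37 degrees C. CellTiter-Glo 10 min RT, luminescence. Normalized to DMSO and media-only wells.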
HT1080 IDH1KD tx: HT-1080 IDH1 knockdown cell toxicity (counter line). HT-1080 IDH1 knockdown viability, ATP luminescence, 48 h. Potency, µM (highest dose often 46.1 µM), for inactives: top-dose activity, negative = toxicity, actives largely listed as cytotoxic. hit rate 2% among 360,000. AID 686971;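 further: potency means the concentration at half of the fitted maximal effect; 0% = DMSO wells and -100% = cell-free medium wells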
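Luminescent ATP read-out (CellTiter-Glo, 10 min at room temperature) after 48 h compound exposure at 37 °C gave viability of IDH1-knockdown HT-1080 cells. Activity was normalised to DMSO and cell-free wells, then fitted as concentration-response curves.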
IL1B secr inh: inflammasome signaling inhibition, IL-1 beta readout; THP-1 LPS/ATP IL-1B secretion, AlphaLISA, 16 h; stronger effect = lower value; hit rate 4.7% among 360,000; activity change, % at 57.5 µM; in the data active means activity change below about -50%; inconclusive means mostly about -30% to -49%; further: on the % scale 0 is the no-effect control and ±100 the full control effect
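THP-1 cells pretreated 1 hr with compounds (up to 57.5 uM final), then stimulated with LPS (250 ng/mL final) plus ATP (1.25 mM final); secreted IL-1B measured by AlphaLISA after 16 hr, decreased signal indicating inhibition.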
HepG2 tox: counter-screen for TGF-b inhibitors: cytotoxicity in HepG2 cells; Potency, µM (highest dose often 46.1 µM), for the others: at the top dose activity change, negative = cytotoxicity, actives largely listed as cytotoxic; HepG2 CAGA-GFP viability, ATP luminescence, 18 h; AID 588856; hit rate 0.76% among 410,000; further: potency means the concentration at half of the fitted maximal effect
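CellTiter-Glo luminescence gave cytotoxicity after 18 hours at 37 degrees C. The cells were HepG2 CAGA-GFP in 1% FBS DMEM, stimulated with 500 pg/mL TGF-beta after compound addition. %Activity was normalised to no-cell wells (complete cell-killing) and DMSO (no toxicity), and curves were fitted and classified.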
Giardia kill: kills Giardia lamblia; Giardia lamblia trophozoite viability; activity change, % at 7.66 µM, hits read low; hit rate 0.15% among 340,000; in the data active means activity change below about -80%; inconclusive means between about -30% and that limit;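 further: parasites exposed to compound for two days anaerobically before the ATP read; on the % scale 0 is the no-effect control and ±100 the full control effect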
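Giardia lamblia trophozoites (100 cells/well) were incubated with compounds for 48 h at 37 deg C under anaerobic conditions. Viability was read as ATP content by one-step luminescence after 15-30 min at room temperature.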
TGFb inhibitor: TGF-b pathway inhibition. HepG2 CAGA-GFP TGF-b/SMAD3 reporter, GFP fluorescence, 18 h; TGF-beta stimulated, 500 pg/mL final. Potency, µM (top dose mostly 46.1 µM), without a hit: at the highest dose activity, negative = inhibition, hits mostly inhibitors. AID 588855. hit rate 1.2% among 410,000; further: potency means the concentration at half of the fitted maximal effect; on the % scale 0 is the no-effect control and ±100 the full control effect; nearly all actives have a fitted effect of over 65% in size
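Inhibition of TGF-beta-driven CAGA-GFP reporter expression in HEPG2 cells is measured by cellular GFP fluorescence after 18 h stimulation with 500 pg/mL recombinant TGF-beta in 1% FBS medium at 37 degrees C.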
Starred values were filed as active, the others as inactive; ? = inconclusive; . = no result shown. Unless noted, the call rests on the fitted dose curve; in most records, active means well fitted curve in the direction sought with a large enough effect; inconclusive means small, poorly fitted or top-dose-only effect, or another doubt; inactive means no such curve, though single readings can be large; an effect the other way counts as inactive or inconclusive.

SMILES	HT1080NT lethal	HT1080 IDH1KD tx	IL1B secr inh	HepG2 tox	Giardia kill	TGFb inhibitor
Cc1ccc2nc(-c3cccc(SC4CCCCC4)c3)c(NC3CCCCC3)n2c1	-1%	-1%	10	-18%	8	-13%
Cn1cnnc1SCC(=O)Nc1cccc(C(=O)O)c1	-5%	-1%	16	10%	-6	?
CCn1c(CC(=O)Nc2ccccc2C)nnc1SCC(=O)Nc1nncs1	0%	8%	-1	-11%	13	0%
CC(C)c1nc2oc3c(N4CCNCC4)ncnc3c2c2c1CCC2	-7%	-3%	-13	0%	-26	7%
Cc1cc(/C=C2/NC(=O)N(c3ccccc3)C2=O)c(C)n1-c1cccnc1	-2%	-9%	-83*	-6%	-21	28%
Cn1c(=O)c2[nH]c(-c3cccnc3)nc2n(C)c1=O	2%	-7%	-10	8%	-11	-7%
CCCc1cc(NCCCn2ccnc2)n2nc(C)c(-c3ccccc3)c2n1	?	13µM*	.	-20%	5	-12%
CCNC(=O)C1(C)CCCN(C(=O)/C=C/c2ccccc2)C1 (stereo unspecified)	?	21%	1	-1%	.	-12%
CC(=O)c1c(C)nn(CC(O)Cn2c3c(c4cc(C)ccc42)CCCC3=O)c1C (stereo unspecified)	-3%	-4%	-62*	-24%	-7	-18%
CCOc1ccc2nc(C)cc(Nc3cccc([N+](=O)[O-])c3)c2c1	-28%	18µM*	-118*	-101%	16	?
CN1CCN(c2ccc(NS(=O)(=O)c3ccc(Cl)cc3)cn2)CC1	4%	6%	-11	-9%	-1	-3%
CC(=O)Nc1ccc(NC(=O)c2ccc(OCc3c(C)noc3C)cc2)cc1	2%	21%	7	-16%	-4	-7%
CN1CCN(C(=O)/C=C/c2ccc([N+](=O)[O-])o2)CC1	?	21µM*	-58*	-119%	?	11µM*
O=C(COC(=O)/C=C/C(=O)N1CCN(c2ccccc2)CC1)NCc1ccc(F)cc1	3%	8%	-15	6%	-16	7%
Cc1ccc(/C=C2\SC(=S)N(CCCC(=O)N3CCOCC3)C2=O)cc1	-1%	3%	-66*	0%	11	4%
CCCOc1ccc(NC(=O)CC2C(=O)N(c3ccccc3)C(=O)N2Cc2ccc(F)cc2)cc1 (stereo unspecified)	.	.	.	-69%	.	10µM*
CCCCCCCCCC[N+](C)(C)CC/C=C1/c2ccccc2Sc2ccc(Cl)cc21	?	?	-30	-107%	9	?
O=C(CC(O)(CC(=O)OCc1ccccc1)C(=O)OCc1ccccc1)OCc1ccccc1	-19%	-3%	-55*	-10%	-1	?
CCc1ccc2[nH]c(=O)c(CN(CCN3CCCC3)C(=O)NC3CCCCC3)cc2c1	?	?	-56*	-49%	3	-3%
COc1ccc(NC(=O)C(=O)NCCC2CCCCN2S(=O)(=O)c2ccccc2)cc1 (stereo unspecified)	?	13µM*	-1	-37%	-10	-23%
Cc1ccc(C(O)c2ccncc2)cc1 (stereo unspecified)	3%	-9%	-11	-14%	21	12%
O=C(CCl)N1c2ccccc2Sc2ccc3ccccc3c21	18µM*	?	-104*	11µM*	.	14µM*
Nc1ccc(Oc2ccc3c(c2)C(=O)N(CC2CCCO2)C3=O)cc1 (stereo unspecified)	-2%	6%	-10	-17%	?	-6%
NC1=NC2(CCCCC2)N=C(Nc2ccc(Br)cc2)N1	-12%	-19%	-102*	-23%	-16	-15%
c1ccc(-c2nc(N3CCCCC3)nc3ccccc23)cc1	-8%	-12%	0	-32%	6	?
CC(C)Cc1nnc(NC(=O)CSc2nc(=O)cc(N)n2-c2ccccc2)s1	8%	15%	2	-1%	1	-3%
COc1ccc(Cc2nc3ccccc3n2Cc2ccccc2F)cc1	.	.	.	-36%	.	?
C#CCOCCOCCOCCNc1nc(N2CCOCC2)nc(N2CCN(C(=O)CCCCCCCCCCNC(=O)Cn3cc(CCCCCN)nn3)CC2)n1	3%	-3%	-28	-13%	-2	-4%
